Many of the other results were omitted from the sample, so hits are more common in it than they were.
Tg IFNy HTS: blocks Toxoplasma gondii growth in the presence of IFN-gamma. Toxoplasma gondii growth in IFN-gamma-treated host cells; active compounds read low. 69,000 compounds, 3.8% hits. activity change, negative = inhibition, % (no concentration beside the values); in the data active = activity change below about -70%, passing the limit was not always enough;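 also: host cells are HeLa cells infected with Toxoplasma gondii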
Hits are given with their value; ! = not active in a repeat.

How did COc1ccc(S(=O)(=O)N(C)C[C@H]2OCCCC[C@H](C)Oc3ccc(NC(=O)Cc4ccccc4)cc3C(=O)N([C@H](C)CO)C[C@H]2C)cc1 do in these assays?
Tg IFNy HTS: inactive

Results for Cc1ccc(OCC(=O)NCCc2sc(-c3ccc(Cl)cc3)nc2C)cc1 ?
Tg IFNy HTS: -76

Results for COc1ccc(NC(=S)NCCSc2ccc(Cl)cc2)cc1 ?
Tg IFNy HTS: inactive

How did O=C(NCCc1csc(-c2ccc(F)cc2)n1)c1ccc(Br)cc1 do in these assays?
Tg IFNy HTS: -78.7

Results for CCc1ccc2oc(=O)cc(CN3CCC(Oc4cccnc4)CC3)c2c1 ?
Tg IFNy HTS: inactive

What do the screens show for `COc1cccc(C(=O)Nc2ccc(-c3nc(Cn4cc(C)cn4)c(C)o3)cc2)c1`?
Tg IFNy HTS: -93

What do the screens show for `O=C(c1cccc(F)c1)N1CCC(c2nc(-c3nccs3)cc(=O)[nH]2)CC1`?
Tg IFNy HTS: inactive

What do the screens show for `CCc1ccc(CNC(=O)c2cc3cc(S(=O)(=O)N(C)C)ccc3n2Cc2ccncc2)cc1`?
Tg IFNy HTS: inactive

Results for O=C(c1ccccc1C1CCNC1)N1CCOc2ccc(Cl)cc2C1 (stereo not drawn) ?
Tg IFNy HTS: inactive

Results for O=C(CSc1nnc(-c2ccco2)o1)N1c2ccccc2Sc2ccc(Cl)cc21 ?
Tg IFNy HTS: inactive

What do the screens show for `COc1cc(-c2nc3ccccc3n2C)cc(OC)c1OC`?
Tg IFNy HTS: inactive

What do the screens show for `COc1cc2c(cc1OC)C(c1ccccc1Cl)N(c1ccc(C)cc1)C(=O)C2` (stereo not drawn)?
Tg IFNy HTS: -91

How did Cc1occc1C(=O)N1CCOCC2(CCN(Cc3nccn3C)C2)C1 (stereo not drawn) do in these assays?
Tg IFNy HTS: -78

How did O=C(Nc1ccccc1)[C@@H]1CCS(=O)(=O)[C@H]2CN(Cc3ccc(F)cc3)C[C@@H]12 do in these assays?
Tg IFNy HTS: inactive

What do the screens show for `C=C(C)Cn1c(/C=C/c2ccco2)nc2ccccc21`?
Tg IFNy HTS: inactive

How did Cc1ccc(CN2CC[C@@H]3CN(Cc4cccnc4)CCO[C@@H]3C2)o1 do in these assays?
Tg IFNy HTS: inactive

Results for Cc1ccccc1SCC(=O)N1CCCC2(CN(C)C(=O)O2)C1 (stereo not drawn) ?
Tg IFNy HTS: inactive

How did CC(=O)N1CC(=O)N(c2ccccc2)CC12CCN(C(=O)N1CCCC1)C2 (stereo not drawn) do in these assays?
Tg IFNy HTS: inactive

Results for Cc1cc(-c2ccc3c(c2)OCCO3)cnc1N ?
Tg IFNy HTS: inactive

How did CN1CCN(C[C@H]2OC[C@H]3CCN(C(=O)N(C)C)C[C@H]32)CC1 do in these assays?
Tg IFNy HTS: inactive

How did CCOC(=O)c1ccc(NC(=O)CSc2nnc(CNc3ccc(F)cc3)o2)cc1 do in these assays?
Tg IFNy HTS: -99.8

What do the screens show for `CC(=O)Nc1cccc(-c2cnn3cccnc23)c1`?
Tg IFNy HTS: inactive

Results for CC1CCN(S(=O)(=O)c2ccc3c(c2)CCC(=O)N3CC(=O)Nc2ccc(Cl)cc2)CC1 ?
Tg IFNy HTS: -92

What do the screens show for `COc1cccc(-c2nc3c(s2)CN(S(=O)(=O)c2ccc(C(C)C)cc2)CC3)c1`?
Tg IFNy HTS: inactive

What do the screens show for `Cc1ccc(CN2CCC3(CC2)CCN(c2cncnc2)C3=O)cc1`?
Tg IFNy HTS: inactive

What do the screens show for `CN(C)C(=O)N1CCN(c2ccc3ccc(C(=O)NCCc4ccccc4)cn23)CC1`?
Tg IFNy HTS: inactive

What do the screens show for `Cc1ccccc1-c1nc(Cn2nnc(C(=O)Nc3cccc(C)c3C)c2C)c(C)o1`?
Tg IFNy HTS: inactive

What do the screens show for `O=C(Nc1ccc(CN2CCCCCC2)cc1)c1ccc(-c2nn[nH]n2)cc1`?
Tg IFNy HTS: inactive

What do the screens show for `O=C(O)C1CC2(CCNCC2)CN1Cc1ccc(-c2ccn[nH]2)o1` (stereo not drawn)?
Tg IFNy HTS: inactive

How did COc1ccc(NC(=O)c2nnn(Cc3nc(-c4ccccc4)oc3C)c2C)c(OC)c1 do in these assays?
Tg IFNy HTS: inactive

How did CCc1ccccc1NC(=O)CN1CCC2(CC1)N=C(c1ccc(C)c(C)c1)C(=O)N2 do in these assays?
Tg IFNy HTS: inactive

What do the screens show for `CCN1C(=O)CCc2cc(NC(=O)/C=C/c3ccccc3)ccc21`?
Tg IFNy HTS: -83

How did COc1ccc(-c2noc(COc3cccc4[nH]ccc34)n2)c(OC)c1OC do in these assays?
Tg IFNy HTS: inactive

Results for CN(C)CCCN1c2ccccc2CCc2ccccc21 ?
Tg IFNy HTS: inactive

What do the screens show for `COc1ccc(C(=O)O/N=C2/C(=O)N(C)c3ccccc32)cc1`?
Tg IFNy HTS: -100.2

How did CCC(c1ccncc1)n1ccnc1-c1nc[nH]c1C (stereo not drawn) do in these assays?
Tg IFNy HTS: inactive

Results for Nc1cnn(CC(=O)NCCc2ccccc2F)c1 ?
Tg IFNy HTS: inactive

How did Cc1[nH]n2c(=O)cc(CSc3nnnn3-c3ccccc3)nc2c1-c1ccc(F)cc1 do in these assays?
Tg IFNy HTS: -93

Results for Cn1c(Br)nc2ccccc21 ?
Tg IFNy HTS: inactive

What do the screens show for `O=C(O)CCn1c(=O)sc2ccccc21`?
Tg IFNy HTS: inactive

How did NC(=O)c1ccc(I)c([N+](=O)[O-])c1 do in these assays?
Tg IFNy HTS: inactive

How did c1ccc(-c2nnc(-c3nc(NCc4ccco4)c4ccccc4n3)o2)cc1 do in these assays?
Tg IFNy HTS: inactive

Results for CN(C)C(=O)C1CN(C(=O)c2coc(COc3cccc(F)c3)n2)CCO1 (stereo not drawn) ?
Tg IFNy HTS: inactive

What do the screens show for `Cc1cc(C(F)F)nn1CC(=O)N1CCC(c2nc(-c3cccnc3)cc(=O)[nH]2)C1` (stereo not drawn)?
Tg IFNy HTS: inactive

How did Cc1ccc(C(=O)NCc2nnc3n2CCCCC3)cc1N1CCCCC1 do in these assays?
Tg IFNy HTS: inactive

How did COc1ccc(C(C)NC(=O)c2ccc(Cc3c(C)noc3C)s2)cc1F (stereo not drawn) do in these assays?
Tg IFNy HTS: inactive

How did CO[C@H]1CCN(CC2CCOCC2)[C@H]2CN(Cc3ccncc3)C[C@@H]12 do in these assays?
Tg IFNy HTS: inactive

What do the screens show for `CCc1ccc(Nc2nc(C(=O)NC3CCCC3)nc3ccccc23)cc1`?
Tg IFNy HTS: inactive

Results for O=C(Nc1ccccc1C(=O)Nc1cccc2ccccc12)Nc1cccc2ccccc12 ?
Tg IFNy HTS: inactive

How did Cc1oc2ncn3nc(C(C)NC(=O)CCc4ccccc4)nc3c2c1C (stereo not drawn) do in these assays?
Tg IFNy HTS: inactive

Results for Cc1oc(-c2ccc(NC(=O)c3cccc(Cl)c3)cc2)nc1Cn1cccn1 ?
Tg IFNy HTS: inactive

How did CC(C)CN1C(=O)CCc2cc(NC(=O)c3ccc4c(c3)OCO4)ccc21 do in these assays?
Tg IFNy HTS: -77

What do the screens show for `COc1ccc([C@@H]2CC(=O)c3c(O)cc(O)cc3O2)cc1O`?
Tg IFNy HTS: -77!

What do the screens show for `Cc1ccc(-c2nc(CCNC(=O)c3ccc(C)c(C)c3)cs2)cc1`?
Tg IFNy HTS: inactive

How did CC(C)N1CCNC(=O)C1CC(=O)NCc1nnc2n1CCCCC2 (stereo not drawn) do in these assays?
Tg IFNy HTS: inactive

What do the screens show for `COCCOc1cc(CNc2nc(C)n(C)n2)ccc1OC`?
Tg IFNy HTS: inactive

Results for c1ccc(CN2CCOCC3(CC(Cn4cnnc4)CO3)C2)cc1 (stereo not drawn) ?
Tg IFNy HTS: inactive

How did CNS(=O)(=O)c1ccc(F)c(C(=O)NCc2cc(N(C)C)nc(-c3cccnc3)n2)c1 do in these assays?
Tg IFNy HTS: inactive

Results for COc1ccc(S(=O)(=O)Nc2ccc3c(c2)C(=O)N([C@@H](C)CO)C[C@@H](C)[C@H](CN(C)S(=O)(=O)c2ccc(Cl)cc2)OCCCC[C@@H](C)O3)cc1 ?
Tg IFNy HTS: inactive

How did Cc1cc(C)n(Cc2nc(-c3ccc(NC(=O)Cc4ccccc4C)cc3)oc2C)n1 do in these assays?
Tg IFNy HTS: inactive

What do the screens show for `COCCN1CCC2(CC1)CC(NCc1ccc(C)s1)c1ccccc12` (stereo not drawn)?
Tg IFNy HTS: inactive

Source: PubChem BioAssay
